Measured values taken from the supplement of paper PMC11732987, “Enantioselective OTUD7B fragment discovery through chemoproteomics screening and high-throughput optimisation” (Communications Chemistry, 2025).

What was measured:
Assay in all cases: log2 ratio of Biotin-Ahx-Ub-VS probe labelling (fragment/DMSO); higher = less target engagement (more negative = stronger competition), active = hit call of the paper (q ≤ 0.05, log2 ratio ≤ -1)
Conditions in all cases: compound concentration: 200 uM; treatment time: 3 h
USP34 = USP34 (UniProt Q70CQ2)
Summary of the method: (§1)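 Labelled DUBs were enriched with NeutrAvidin, digested with LysC and trypsin, and run by diaPASEF LC-MS/MS. The labelling used Biotin-Ahx-Ub-VS at 0.5 µM final for 1 h on HEK293T lysate (495 µg per sample) previously treated in triplicate with fragment at 200 µM or vehicle for 3 h. Values are average log2 fragment/vehicle ratios by unpaired t-test on global-median-normalised Spectronaut quantities of proteins with ≥2 unique peptides.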

USP36 = molecular target: T1, USP36 (UniProt Q9P275)
T1 sequence (whole entry): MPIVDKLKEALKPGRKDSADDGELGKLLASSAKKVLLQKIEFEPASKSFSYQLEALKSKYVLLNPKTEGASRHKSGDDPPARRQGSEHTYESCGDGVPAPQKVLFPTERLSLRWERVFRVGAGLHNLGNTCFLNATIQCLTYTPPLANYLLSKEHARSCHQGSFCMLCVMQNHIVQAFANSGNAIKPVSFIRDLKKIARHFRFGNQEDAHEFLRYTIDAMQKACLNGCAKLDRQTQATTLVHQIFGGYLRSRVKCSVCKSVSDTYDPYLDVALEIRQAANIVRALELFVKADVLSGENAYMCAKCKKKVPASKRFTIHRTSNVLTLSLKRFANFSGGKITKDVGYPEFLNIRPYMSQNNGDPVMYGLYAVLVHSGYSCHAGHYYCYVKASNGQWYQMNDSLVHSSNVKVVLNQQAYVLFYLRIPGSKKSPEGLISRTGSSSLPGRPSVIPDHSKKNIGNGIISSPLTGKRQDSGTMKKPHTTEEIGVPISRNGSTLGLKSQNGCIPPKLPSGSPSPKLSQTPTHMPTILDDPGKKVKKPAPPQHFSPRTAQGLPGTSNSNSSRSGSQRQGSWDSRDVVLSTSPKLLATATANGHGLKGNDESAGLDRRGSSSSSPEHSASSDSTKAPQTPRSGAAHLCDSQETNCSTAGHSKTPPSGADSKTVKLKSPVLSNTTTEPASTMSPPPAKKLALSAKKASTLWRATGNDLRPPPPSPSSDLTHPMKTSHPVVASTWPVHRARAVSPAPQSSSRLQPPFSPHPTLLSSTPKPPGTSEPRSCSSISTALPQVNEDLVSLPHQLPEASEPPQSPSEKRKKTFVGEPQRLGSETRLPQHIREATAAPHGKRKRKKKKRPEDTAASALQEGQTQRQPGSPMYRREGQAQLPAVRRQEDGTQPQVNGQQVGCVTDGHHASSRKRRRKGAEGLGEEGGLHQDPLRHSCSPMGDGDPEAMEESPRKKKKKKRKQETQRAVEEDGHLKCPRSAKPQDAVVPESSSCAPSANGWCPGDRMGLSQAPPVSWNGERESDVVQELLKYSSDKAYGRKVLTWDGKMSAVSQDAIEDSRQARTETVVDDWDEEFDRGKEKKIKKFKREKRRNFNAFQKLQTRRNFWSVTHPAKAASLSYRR
Summary of the method: as §1

USP38 = molecular target: T2, USP38 (UniProt Q8NB14)
T2 sequence (whole entry): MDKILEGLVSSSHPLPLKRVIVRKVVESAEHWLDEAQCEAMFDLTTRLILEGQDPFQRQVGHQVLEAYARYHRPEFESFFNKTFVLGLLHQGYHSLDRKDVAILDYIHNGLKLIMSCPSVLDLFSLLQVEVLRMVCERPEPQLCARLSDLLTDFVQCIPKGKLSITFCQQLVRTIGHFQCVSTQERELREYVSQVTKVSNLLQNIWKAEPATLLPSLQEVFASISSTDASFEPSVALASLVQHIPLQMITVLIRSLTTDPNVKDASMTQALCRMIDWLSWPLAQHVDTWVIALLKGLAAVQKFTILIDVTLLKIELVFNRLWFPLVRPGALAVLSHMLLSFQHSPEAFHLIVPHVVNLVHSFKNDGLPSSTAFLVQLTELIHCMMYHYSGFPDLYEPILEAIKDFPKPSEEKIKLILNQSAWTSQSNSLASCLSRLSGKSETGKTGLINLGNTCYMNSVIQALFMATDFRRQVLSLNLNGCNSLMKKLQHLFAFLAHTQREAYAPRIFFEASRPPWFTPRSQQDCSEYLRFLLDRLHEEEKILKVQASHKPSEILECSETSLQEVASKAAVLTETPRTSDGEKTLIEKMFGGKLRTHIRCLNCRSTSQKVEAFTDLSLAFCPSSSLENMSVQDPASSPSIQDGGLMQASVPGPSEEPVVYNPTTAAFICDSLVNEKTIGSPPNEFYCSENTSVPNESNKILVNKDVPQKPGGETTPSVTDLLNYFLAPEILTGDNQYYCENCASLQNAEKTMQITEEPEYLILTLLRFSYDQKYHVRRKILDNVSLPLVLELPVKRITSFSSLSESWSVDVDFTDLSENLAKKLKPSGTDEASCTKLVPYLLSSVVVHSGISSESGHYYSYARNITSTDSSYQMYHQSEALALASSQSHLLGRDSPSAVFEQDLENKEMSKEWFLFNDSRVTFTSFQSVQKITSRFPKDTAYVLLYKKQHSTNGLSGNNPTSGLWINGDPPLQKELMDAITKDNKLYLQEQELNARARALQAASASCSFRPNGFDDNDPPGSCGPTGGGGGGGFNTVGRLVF
Summary of the method: as §1

USP39 = molecular target: T3, USP39 (UniProt Q53GS9)
T3 sequence (whole entry): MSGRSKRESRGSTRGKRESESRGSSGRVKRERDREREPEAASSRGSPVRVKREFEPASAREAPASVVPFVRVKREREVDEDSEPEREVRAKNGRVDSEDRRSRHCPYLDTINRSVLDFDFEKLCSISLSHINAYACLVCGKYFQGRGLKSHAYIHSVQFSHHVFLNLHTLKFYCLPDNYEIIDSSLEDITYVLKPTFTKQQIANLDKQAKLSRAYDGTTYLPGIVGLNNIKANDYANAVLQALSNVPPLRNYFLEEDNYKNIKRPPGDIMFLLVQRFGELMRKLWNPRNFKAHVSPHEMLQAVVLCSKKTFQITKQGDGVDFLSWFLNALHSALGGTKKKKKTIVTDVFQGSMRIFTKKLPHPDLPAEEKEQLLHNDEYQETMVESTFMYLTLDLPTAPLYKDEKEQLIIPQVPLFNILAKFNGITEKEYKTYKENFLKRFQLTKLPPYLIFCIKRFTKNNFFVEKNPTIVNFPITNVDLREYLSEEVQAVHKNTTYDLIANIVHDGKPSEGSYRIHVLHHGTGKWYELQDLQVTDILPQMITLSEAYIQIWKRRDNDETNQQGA
Summary of the method: as §1

USP4 = molecular target: T4, USP4 (UniProt Q13107)
T4 sequence (whole entry): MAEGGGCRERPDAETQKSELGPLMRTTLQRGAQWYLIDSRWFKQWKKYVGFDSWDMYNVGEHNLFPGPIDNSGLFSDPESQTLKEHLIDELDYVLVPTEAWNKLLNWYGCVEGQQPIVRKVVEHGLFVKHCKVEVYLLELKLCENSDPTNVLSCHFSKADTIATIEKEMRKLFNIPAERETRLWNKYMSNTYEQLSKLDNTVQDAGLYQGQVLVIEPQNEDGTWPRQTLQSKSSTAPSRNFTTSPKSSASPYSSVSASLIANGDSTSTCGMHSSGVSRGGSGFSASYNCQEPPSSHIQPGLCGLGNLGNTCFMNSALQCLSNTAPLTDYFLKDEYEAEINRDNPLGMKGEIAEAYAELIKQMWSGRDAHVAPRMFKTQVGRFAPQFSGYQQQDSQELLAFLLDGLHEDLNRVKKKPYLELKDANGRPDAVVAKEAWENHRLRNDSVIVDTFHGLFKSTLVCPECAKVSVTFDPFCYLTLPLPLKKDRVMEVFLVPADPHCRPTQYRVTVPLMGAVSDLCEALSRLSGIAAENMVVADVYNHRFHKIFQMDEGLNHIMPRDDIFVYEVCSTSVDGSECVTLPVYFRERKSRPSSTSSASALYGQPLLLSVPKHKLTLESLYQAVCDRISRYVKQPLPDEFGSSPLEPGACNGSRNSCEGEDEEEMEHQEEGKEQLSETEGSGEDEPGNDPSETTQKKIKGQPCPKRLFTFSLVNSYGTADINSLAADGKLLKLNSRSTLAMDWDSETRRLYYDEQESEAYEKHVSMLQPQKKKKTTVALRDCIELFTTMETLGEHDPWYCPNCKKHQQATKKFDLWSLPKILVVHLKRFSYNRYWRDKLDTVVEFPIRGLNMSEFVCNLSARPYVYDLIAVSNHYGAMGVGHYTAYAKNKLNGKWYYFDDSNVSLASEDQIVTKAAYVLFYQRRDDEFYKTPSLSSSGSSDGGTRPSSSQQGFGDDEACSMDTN
Summary of the method: as §1

Measured: log2 ratio of Biotin-Ahx-Ub-VS probe labelling

USP34, sequence (Q70CQ2 whole entry, the tested form may be a part): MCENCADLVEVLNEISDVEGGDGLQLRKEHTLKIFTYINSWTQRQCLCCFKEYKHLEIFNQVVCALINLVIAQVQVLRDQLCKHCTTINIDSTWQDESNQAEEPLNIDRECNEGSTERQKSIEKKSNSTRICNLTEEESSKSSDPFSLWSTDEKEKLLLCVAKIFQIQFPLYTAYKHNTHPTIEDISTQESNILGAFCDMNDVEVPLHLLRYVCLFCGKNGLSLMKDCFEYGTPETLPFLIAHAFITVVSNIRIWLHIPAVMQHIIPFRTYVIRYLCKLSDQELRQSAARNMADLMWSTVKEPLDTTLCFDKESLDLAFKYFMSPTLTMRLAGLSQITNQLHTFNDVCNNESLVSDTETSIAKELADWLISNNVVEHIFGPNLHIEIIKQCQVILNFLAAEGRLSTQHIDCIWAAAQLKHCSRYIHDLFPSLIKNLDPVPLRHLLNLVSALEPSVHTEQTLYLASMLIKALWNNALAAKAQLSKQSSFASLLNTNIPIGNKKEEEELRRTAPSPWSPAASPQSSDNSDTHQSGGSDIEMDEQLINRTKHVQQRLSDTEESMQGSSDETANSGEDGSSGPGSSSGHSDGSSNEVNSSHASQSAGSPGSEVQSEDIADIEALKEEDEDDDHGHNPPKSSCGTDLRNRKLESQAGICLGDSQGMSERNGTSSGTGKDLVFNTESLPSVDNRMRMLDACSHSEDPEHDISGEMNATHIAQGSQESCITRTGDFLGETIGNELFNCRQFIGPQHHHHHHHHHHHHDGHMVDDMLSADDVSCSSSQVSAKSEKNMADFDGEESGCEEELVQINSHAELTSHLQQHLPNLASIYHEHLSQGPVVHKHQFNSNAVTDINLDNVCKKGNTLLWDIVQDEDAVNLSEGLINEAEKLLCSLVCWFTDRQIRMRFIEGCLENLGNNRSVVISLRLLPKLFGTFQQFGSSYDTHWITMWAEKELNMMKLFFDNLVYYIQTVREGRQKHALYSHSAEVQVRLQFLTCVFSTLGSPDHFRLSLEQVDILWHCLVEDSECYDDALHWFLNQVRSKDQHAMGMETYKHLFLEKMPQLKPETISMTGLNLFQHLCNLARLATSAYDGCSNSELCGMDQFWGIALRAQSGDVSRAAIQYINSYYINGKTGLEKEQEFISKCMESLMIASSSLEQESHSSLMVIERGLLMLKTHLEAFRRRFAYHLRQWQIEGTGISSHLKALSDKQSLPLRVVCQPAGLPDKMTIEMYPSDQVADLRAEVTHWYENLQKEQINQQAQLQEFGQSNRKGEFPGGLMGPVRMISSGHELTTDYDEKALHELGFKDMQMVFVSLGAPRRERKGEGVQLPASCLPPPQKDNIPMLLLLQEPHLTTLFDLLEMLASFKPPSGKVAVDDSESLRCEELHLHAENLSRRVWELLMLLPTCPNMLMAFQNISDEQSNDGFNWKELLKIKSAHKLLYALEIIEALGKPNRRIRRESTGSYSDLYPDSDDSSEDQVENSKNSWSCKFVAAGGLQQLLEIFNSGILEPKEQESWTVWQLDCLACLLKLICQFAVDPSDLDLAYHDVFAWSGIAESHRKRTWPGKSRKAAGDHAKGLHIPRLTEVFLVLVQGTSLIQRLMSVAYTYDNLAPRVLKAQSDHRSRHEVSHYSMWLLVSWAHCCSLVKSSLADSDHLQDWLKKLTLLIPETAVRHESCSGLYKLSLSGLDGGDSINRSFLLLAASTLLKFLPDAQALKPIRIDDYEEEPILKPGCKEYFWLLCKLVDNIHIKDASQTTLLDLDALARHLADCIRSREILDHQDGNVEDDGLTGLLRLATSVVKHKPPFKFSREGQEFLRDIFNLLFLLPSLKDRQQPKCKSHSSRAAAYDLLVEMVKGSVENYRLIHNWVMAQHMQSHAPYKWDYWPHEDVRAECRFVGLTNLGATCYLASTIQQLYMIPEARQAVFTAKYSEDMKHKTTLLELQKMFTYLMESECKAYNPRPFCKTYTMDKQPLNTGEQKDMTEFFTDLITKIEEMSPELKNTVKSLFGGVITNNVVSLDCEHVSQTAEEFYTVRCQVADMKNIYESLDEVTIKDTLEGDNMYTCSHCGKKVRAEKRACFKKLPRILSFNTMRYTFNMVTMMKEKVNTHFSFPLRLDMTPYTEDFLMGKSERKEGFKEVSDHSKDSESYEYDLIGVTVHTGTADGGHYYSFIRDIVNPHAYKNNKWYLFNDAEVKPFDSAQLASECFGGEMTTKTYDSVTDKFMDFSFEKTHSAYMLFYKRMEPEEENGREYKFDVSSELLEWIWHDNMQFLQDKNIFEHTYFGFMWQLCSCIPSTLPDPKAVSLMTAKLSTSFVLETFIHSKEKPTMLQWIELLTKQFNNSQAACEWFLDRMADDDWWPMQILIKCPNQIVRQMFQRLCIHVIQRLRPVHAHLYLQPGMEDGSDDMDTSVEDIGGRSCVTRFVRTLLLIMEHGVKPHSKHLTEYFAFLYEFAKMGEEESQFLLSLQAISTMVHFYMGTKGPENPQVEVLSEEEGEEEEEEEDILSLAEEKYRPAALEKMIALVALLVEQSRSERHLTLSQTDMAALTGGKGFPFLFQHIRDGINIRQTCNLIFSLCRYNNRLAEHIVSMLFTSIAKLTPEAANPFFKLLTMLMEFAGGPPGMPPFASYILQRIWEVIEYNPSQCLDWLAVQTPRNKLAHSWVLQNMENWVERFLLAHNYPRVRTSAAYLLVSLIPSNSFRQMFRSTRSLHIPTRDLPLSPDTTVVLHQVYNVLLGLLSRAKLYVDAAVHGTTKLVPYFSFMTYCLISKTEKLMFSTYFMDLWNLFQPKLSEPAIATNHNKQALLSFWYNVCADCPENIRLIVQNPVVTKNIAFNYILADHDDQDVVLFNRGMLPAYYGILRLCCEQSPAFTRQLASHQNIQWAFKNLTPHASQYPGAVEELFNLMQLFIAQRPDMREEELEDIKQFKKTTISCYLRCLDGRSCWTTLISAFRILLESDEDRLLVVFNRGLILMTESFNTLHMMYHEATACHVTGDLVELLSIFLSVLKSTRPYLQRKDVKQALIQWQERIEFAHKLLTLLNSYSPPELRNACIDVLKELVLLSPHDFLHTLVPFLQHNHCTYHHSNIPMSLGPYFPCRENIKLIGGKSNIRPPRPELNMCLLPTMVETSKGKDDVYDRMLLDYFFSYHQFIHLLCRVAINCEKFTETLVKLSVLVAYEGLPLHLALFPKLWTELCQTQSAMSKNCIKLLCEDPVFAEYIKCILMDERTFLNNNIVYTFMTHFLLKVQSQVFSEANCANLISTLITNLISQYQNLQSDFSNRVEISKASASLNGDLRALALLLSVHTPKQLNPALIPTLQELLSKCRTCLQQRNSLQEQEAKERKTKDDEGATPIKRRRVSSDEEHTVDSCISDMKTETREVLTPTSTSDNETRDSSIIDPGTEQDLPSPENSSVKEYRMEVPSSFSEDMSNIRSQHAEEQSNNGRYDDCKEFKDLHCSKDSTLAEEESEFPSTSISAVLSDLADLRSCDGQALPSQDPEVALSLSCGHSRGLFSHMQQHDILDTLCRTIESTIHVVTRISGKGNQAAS

O=C(CCl)Nc1ccc(F)cc1Cl
inactive: USP34 -0.452 | USP36 0.0206 | USP38 -0.165 | USP39 0.253 | USP4 -0.129
